Hits are enriched below; roughly 1% of the tested compounds scored in any of these assays.
TCR act – activators of T cell receptors; Potency, µM (series often up to 9.22 µM), for inactives: top-dose activation of IL-2 secretion, most hits filed as activators; primary human leukocytes, anti-CD3, IL-2 HTRF, 48 h; 330,000 tested, under 10 active; further: % of control where 0% means no effect
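Compounds are tested in HTS on primary human leukocytes co-incubated with a-CD3 beads for 48 hr. IL-2 output is measured by time-resolved FRET.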
TexasRed fluor – Texas Red fluorescence interference in TRb-SRC2 counter-screen | TRb/SRC2 Texas Red total fluorescence interference | Potency, µM (top dose mostly 106 µM), for inactives: at the top dose fluorescence change, negative = quenching | 0.29% of 280,000 active | AID 1479; active means well fitted curve in either direction with a large enough effect; inconclusive means small, poorly fitted or top-dose-only effect; further: potency means the concentration at half of the fitted maximal effect; on the % scale 0 is the no-effect control and ±100 the full control effect
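Human TRβ ligand-binding domain (0.6 uM) and Texas Red SRC2 peptide (20 nM) in Tris buffer with 1 uM T3 and 5% DMSO were incubated with pinned compound for 5 hr at ambient temperature. Total fluorescence was computed as S + 2P (555/632 nm).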
NPSR antag – neuropeptide S receptor (human) antagonism, cAMP; Q6W5P4; 1% of 220,000 active; AID 1461; CHO-NPSR cells, cAMP TR-FRET, antagonist mode; Potency, µM (highest dose often 38.3 µM), inactives show at the highest dose activity change, negative = inhibition, usual class: inhibitors; further: potency means the concentration at half of the fitted maximal effect; on the % scale 0 is the no-effect control and ±100 the full control effect; nearly all actives have a fitted effect of over 50% in size
TSHR antagonist – antagonists of human thyroid stimulating hormone receptor; activity change, negative = inhibition, % at 11.5 µM; 0.2% of 330,000 active; TSHR-expressing cells, TSH-stimulated cAMP HTRF, 2 h; hits give low values;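 active means activity change below a set negative limit, meaning inhibition stronger than a set level, cut at about -70% in these data; inconclusive means activity change between two set negative limits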; further: on the % scale 0 is the no-effect control and ±100 the full control effect
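Freshly harvested TSHR cells receive pin-tooled compound, then EC80 TSH at 4nM final. After 2 hours at 37 deg C, antibody in lysis buffer and cAMP-d2 are added; 30 minutes at ambient temperature precede the HTRF read.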
Coupling enz – coupling enzyme interference in Giardia aldolase counter-screen; activity change, negative = inhibition, % at 58.2 µM, hits read low; 0.67% of 290,000 active; AID 2472; coupling enzyme system counterscreen, AmpLite Red fluorescence; in the data active means activity change below about -30%; further: on the % scale 0 is the no-effect control and ±100 the full control effect
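Counterscreen lacking aldolase: glyceraldehyde-3-phosphate coupling-enzyme reagent preincubated 10 min at RT with compound (at 57.5 uM final), then substrate/coupling system with AmpLite Red added; fluorescence read at 525/598 nm after 20 min RT.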
TRb-SRC2 inh – inhibitors of human thyroid hormone receptor beta-SRC2 interaction | TRbeta-SRC2 peptide binding, fluorescence polarization; receptor liganded with 1 µM T3 | Potency, µM (top dose mostly 106 µM), for inactives: at the highest dose activity change, negative = inhibition, hits mostly inhibitors | 0.065% of 280,000 active | AID 1469;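 further: potency means the concentration at half of the fitted maximal effect; plate controls were bound peptide for no effect and peptide without receptor for full effect; nearly all actives have a fitted effect of over 50% in size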
Target sequence (P10828 whole entry, looked up): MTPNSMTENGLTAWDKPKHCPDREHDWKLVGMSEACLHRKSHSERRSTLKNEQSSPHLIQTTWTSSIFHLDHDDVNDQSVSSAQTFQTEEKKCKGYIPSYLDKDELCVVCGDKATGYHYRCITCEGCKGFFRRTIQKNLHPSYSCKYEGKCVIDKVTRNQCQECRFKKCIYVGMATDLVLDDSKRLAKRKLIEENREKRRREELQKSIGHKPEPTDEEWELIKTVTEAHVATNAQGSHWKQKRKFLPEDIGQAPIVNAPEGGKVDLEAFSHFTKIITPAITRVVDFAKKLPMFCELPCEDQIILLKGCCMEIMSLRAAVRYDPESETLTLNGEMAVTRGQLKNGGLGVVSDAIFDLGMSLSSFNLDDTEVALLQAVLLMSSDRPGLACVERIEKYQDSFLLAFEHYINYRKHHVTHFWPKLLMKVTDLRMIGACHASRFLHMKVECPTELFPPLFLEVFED
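Polarization signal, normalized between peptide-alone and full complex controls, measured compound effects on T3-liganded human TRb LBD (0.6 uM) binding 20 nM Texas Red SRC2 peptide after 5 hr.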
The depositor's hits bear a star; ! = not confirmed by another sample; [ ] = another dose, or the depositor's remark. Unless noted, the call rests on the fitted dose curve; in most records, active means well fitted curve in the direction sought with a large enough effect; inconclusive means small, poorly fitted or top-dose-only effect, or another doubt; inactive means no such curve, though single readings can be large; an effect the other way counts as inactive or inconclusive.

Results for CC1(OC(=O)C2CCCC2)C(=O)C=C2C=C(c3ccsc3)N(c3ccc(CO)cc3)C=C2C1=O (configuration not stated) ?
TexasRed fluor: -1%[11.2 µM]; Coupling enz: -1; TRb-SRC2 inh: 1%[11.2 µM]

What do the screens show for `CN(C)C(=O)c1ccc(NC(=O)Cn2nnnc2-c2ccccc2F)cc1`?
TexasRed fluor: 1%; TRb-SRC2 inh: 5%

How did O=C(Oc1c(CN2CCOCC2)cc(Cl)c2cccnc12)c1ccccc1F do in these assays?
TCR act: 10%; TexasRed fluor: 0%; NPSR antag: 7.9µM*; TSHR antagonist: -3; Coupling enz: -12; TRb-SRC2 inh: -10%

What do the screens show for `CCCCn1c(C)cc2c(c1=O)[C@H]1O[C@](CCCCN3C(=O)c4ccccc4C3=O)(Cc3ccccc31)O2`?
Coupling enz: -2

How did COC(=O)Cc1cc(=O)n2[nH]c(C(F)(F)F)nc2n1 do in these assays?
TCR act: 1%; TexasRed fluor: 1%; NPSR antag: -2%[46.1 µM]; TSHR antagonist: 19; Coupling enz: -34*; TRb-SRC2 inh: 0%

Results for COc1cccc(/C=N/NC(=O)c2cccc3ccccc23)c1 ?
TCR act: 5%; TSHR antagonist: -14; Coupling enz: -1

Results for O=C(CCc1nc(-c2ccccc2F)no1)Nc1ccc(Oc2ccccc2)cc1 ?
TCR act: 8%; TexasRed fluor: -4%; NPSR antag: 0%[46.1 µM]; TSHR antagonist: -73*; Coupling enz: -2; TRb-SRC2 inh: -2%

How did CN(C(=S)Nc1ccccc1)c1ccccc1 do in these assays?
TCR act: 1%[46.1 µM]; TexasRed fluor: -1%; NPSR antag: 11%; TSHR antagonist: -7; Coupling enz: 4; TRb-SRC2 inh: -3%

Results for Nc1ccc2nc(-c3ccc(O)cc3)sc2c1 ?
TexasRed fluor: 79µM*[quencher]; TRb-SRC2 inh: -15%[53 µM]

What do the screens show for `COc1cc(C/C=C/c2ccccc2)c(OC)cc1O`?
TexasRed fluor: -1%; Coupling enz: -51*; TRb-SRC2 inh: -7%

What do the screens show for `COc1cc(NC(=O)c2ccc(NC(=O)N3CCSc4ncccc43)cc2)cc(OC)c1`?
TexasRed fluor: 0%; TRb-SRC2 inh: -10%

What do the screens show for `CCOc1ccc(-c2cc(-c3nc(-c4ccc(OC)c(OC)c4)no3)[nH]n2)cc1`?
TexasRed fluor: -1%; TRb-SRC2 inh: 3%

Results for CC1(C)CC(O)CC(C)(C)N1CC(O)COCc1ccccc1 (configuration not stated) ?
TCR act: -4%; TSHR antagonist: -134*; Coupling enz: 1

What do the screens show for `Cc1ccc2c(CSc3nc4nc(C)cc(C)n4n3)cc(=O)oc2c1`?
TCR act: -6%; TexasRed fluor: 2%; NPSR antag: 10µM*; TSHR antagonist: -19; Coupling enz: 5; TRb-SRC2 inh: -5%

Results for CC(=O)N(CCC(c1ccccc1)c1ccco1)Cc1cccs1 (configuration not stated) ?
TCR act: -21%; TexasRed fluor: 2%; NPSR antag: -29%[46.1 µM]; TSHR antagonist: -91*; Coupling enz: 9; TRb-SRC2 inh: 9%

What do the screens show for `Cc1nonc1NC(=O)CSc1nc(C2CCCCC2)nc2ccccc12`?
TCR act: 3%; TexasRed fluor: -7%; NPSR antag: inconclusive; TSHR antagonist: -34; Coupling enz: 3; TRb-SRC2 inh: -4%

Results for Cc1ccc(CN=Cc2[nH]c3ccc(Br)c(Cl)c3c2O)cc1 ?
TCR act: -6%; TexasRed fluor: -4%; NPSR antag: 3%[46.1 µM]; TSHR antagonist: 18; Coupling enz: -40*; TRb-SRC2 inh: -7%

Results for CCC(=O)N1CCc2cc(Br)cc(S(=O)(=O)N3CCCC(C(=O)NCc4cccc(OC)c4)C3)c21 (configuration not stated) ?
TexasRed fluor: 0.0079µM*[quencher]; TRb-SRC2 inh: -10%

How did Cc1ccc(C)c(NC(=O)C(Cc2ccccc2)N2Cc3ccccc3C2=O)c1 (configuration not stated) do in these assays?
TexasRed fluor: 126µM*[quencher]; TRb-SRC2 inh: -21%

Results for CCC(C)C1=CC(=Nc2c(C)n(C)n(-c3ccccc3)c2=O)C=C(C(C)CC)C1=O (configuration not stated) ?
TCR act: -3%; TexasRed fluor: -4%; NPSR antag: -57%; TSHR antagonist: 5; Coupling enz: -27; TRb-SRC2 inh: 2%

What do the screens show for `COc1ccccc1N1CCN(c2ncnc3c2nnn3C)CC1`?
TexasRed fluor: -1%; TRb-SRC2 inh: 5%

How did COC(=O)c1ccccc1C(=O)O do in these assays?
TexasRed fluor: 0%[201 µM]; TRb-SRC2 inh: 5%[201 µM]

How did Cc1nnc2n(-c3ccccc3)c(=O)c3c4c(sc3n12)COC(C(C)C)C4 (configuration not stated) do in these assays?
TCR act: 0%; TexasRed fluor: -4%; NPSR antag: -11%[46.1 µM]; TSHR antagonist: 0; Coupling enz: 0; TRb-SRC2 inh: 6%

What do the screens show for `Cc1ccc2c(=O)c(C(=O)c3ccccc3)cn(CC(=O)NCc3ccccc3)c2n1`?
TexasRed fluor: -3%; TRb-SRC2 inh: 7%

How did N#Cc1c(N)nc(SCC(=O)C23CC4CC(CC(C4)C2)C3)c(C#N)c1-c1ccc(Cl)cc1 do in these assays?
TCR act: 1%; TexasRed fluor: 1%; NPSR antag: 3.2µM*; TSHR antagonist: 4; Coupling enz: 1; TRb-SRC2 inh: -14%

How did CC(C)OCCCN1C=C2C(=O)C(C)(OC(=O)CCc3ccccc3)C(=O)C=C2C=C1c1ccc(C#N)cc1 (configuration not stated) do in these assays?
TCR act: -8%; TexasRed fluor: -3%[11.2 µM]; NPSR antag: -17%; TSHR antagonist: -8; Coupling enz: -3; TRb-SRC2 inh: -4%[11.2 µM]

Results for CC(=O)N1CCCc2cc(S(=O)(=O)N3CCC(C(=O)Nc4ccc(C)cc4Cl)CC3)ccc21 ?
TexasRed fluor: -30%; TRb-SRC2 inh: 1%

What do the screens show for `C=CC(C1=CC(=O)C(OC)=CC1=O)c1ccc(OC)cc1` (configuration not stated)?
TexasRed fluor: 0%; Coupling enz: -40*; TRb-SRC2 inh: 4%
